The values below come from PubChem BioAssay (NCATS).

Each structure is given as a SMILES string. Results filed as inconclusive are left out. Values without a mark were called inactive. Calls of active or inactive are those of the source. Calls follow the shape of the dose curve; as a rule, active = well fitted inhibition curve with a large enough effect; inconclusive = small, poorly fitted or top-dose-only effect; inactive = flat fitted curve, though single readings scatter.
% is scaled to controls: 0 for no effect and ±100 for the full control effect; potency is read from the fitted curve at half-maximal effect.

The target of the assay is Ubiquitin carboxyl-terminal hydrolase 1 (Homo sapiens) (UniProt O94782). Briefly: Inhibitors of USP1/UAF1: Pilot qHTS (AID 504865). Also: nearly all actives have a fitted effect of over 35% in size.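 As to activity change, negative = inhibition: rhodamine fluorescence freed from ubiquitin-rhodamine substrate followed over time; top concentration of the series differs between compounds.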 The following applies: purified USP1/UAF1, Ub-rhodamine cleavage fluorescence; series mostly up to 114 µM; activity change, negative = inhibition: at the top concentration. A digest of the protocol: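 USP1/UAF1 complex (1nM) preincubated with compound 15 min at room temperature, then Ub-Rho substrate (150nM final) added. Fluorescence read kinetically at 480/540 nm, 6 reads every 60 seconds. Buffer: 50mM HEPES pH 7.8, 0.5mM EDTA, 0.1 mg/ml BSA, 1mM TCEP, 0.01% Tween-20.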
Sequence of Ubiquitin carboxyl-terminal hydrolase 1 (Homo sapiens) (O94782 whole entry, looked up): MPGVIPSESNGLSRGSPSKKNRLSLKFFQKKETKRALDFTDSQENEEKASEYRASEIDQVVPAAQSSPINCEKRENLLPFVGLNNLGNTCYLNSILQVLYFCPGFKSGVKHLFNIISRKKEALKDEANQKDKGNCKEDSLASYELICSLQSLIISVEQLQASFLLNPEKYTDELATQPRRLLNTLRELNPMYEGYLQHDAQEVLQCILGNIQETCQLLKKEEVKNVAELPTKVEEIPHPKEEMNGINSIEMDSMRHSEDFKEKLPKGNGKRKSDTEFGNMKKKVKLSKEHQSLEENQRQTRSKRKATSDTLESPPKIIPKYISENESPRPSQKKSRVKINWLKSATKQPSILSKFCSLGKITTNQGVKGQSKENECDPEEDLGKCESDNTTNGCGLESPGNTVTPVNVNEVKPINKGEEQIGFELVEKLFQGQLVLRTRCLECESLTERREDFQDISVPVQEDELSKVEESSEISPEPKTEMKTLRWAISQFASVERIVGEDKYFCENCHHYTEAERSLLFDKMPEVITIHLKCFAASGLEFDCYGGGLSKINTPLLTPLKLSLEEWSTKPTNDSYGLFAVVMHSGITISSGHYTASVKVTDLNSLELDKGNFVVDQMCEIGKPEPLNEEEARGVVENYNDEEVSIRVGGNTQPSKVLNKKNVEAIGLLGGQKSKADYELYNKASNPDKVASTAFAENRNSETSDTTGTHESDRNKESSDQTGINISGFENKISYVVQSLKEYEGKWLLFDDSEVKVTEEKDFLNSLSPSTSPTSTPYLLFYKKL
(In qHTS, concentration-response curves come from the screen itself.)
As for `CC(C)OC(=O)Nc1ccc2nc(-c3cscn3)[nH]c2c1`, the “activity change, negative = inhibition” value is -12.6%.

`OCCCNc1ccccc1`: the “activity change, negative = inhibition” value was -3.21%.

Take `O=C(O)/C=C/c1ccccc1`: the “activity change, negative = inhibition” value is -7.62%.

As to `CCCOc1cc(N)ccc1C(=O)OCCN(CC)CC`, the “activity change, negative = inhibition” value was 17.3% [at 54.9 µM].

On to `CC(O)CN(C)C` (centres undefined), for which the “activity change, negative = inhibition” value is -7.91%.

For the molecule `O=C(O)CC/C=C\CC[C@@H]1[C@@H](N2CCCCC2)[C@@H](O)C[C@@H]1OCc1ccc(-c2ccccc2)cc1`, the “activity change, negative = inhibition” value was -6.16%.

As to `CC(C)NCC(O)COc1ccccc1-n1cccc1` (centres undefined), the “activity change, negative = inhibition” value is -4.76%.

For the molecule `NC(N)=NCC1COc2ccccc2O1` (centres undefined), the “activity change, negative = inhibition” value was -3.37%.

In the case of `CC(=O)N=c1sc(S(N)(=O)=O)nn1C`, the “activity change, negative = inhibition” value was -0.983% [at 54.9 µM].

As for `O=P(O)(O)OC[C@H](O)CO`, the “activity change, negative = inhibition” value was 2.45%.

With `OC1OC[C@@H](O)[C@H](O)[C@@H]1O` (some centres undefined), the “activity change, negative = inhibition” value is -4.16%.

Consider `CCOc1ccc(NC(=S)Nc2ccc(OCC)cc2)cc1`, for which the “activity change, negative = inhibition” value is -6.82%.

Consider `CN(C)CCCSc1ccccc1NC(=O)/C=C/c1ccccc1`, for which the “activity change, negative = inhibition” value is -6.82%.

For `NC(=O)C1c2ccccc2CCc2ccccc21`, the “activity change, negative = inhibition” value was -6.59%.

Consider `CCCCC[C@H](O)/C=C/[C@@H]1[C@H]2C/C(=C/CCCC(=O)O)O[C@H]2C[C@H]1O`, for which the “activity change, negative = inhibition” value was -8.1%.

Turning to `CC(=O)Oc1cc(C(F)(F)F)ccc1C(=O)O`, the “activity change, negative = inhibition” value was -0.994% [at 54.9 µM].

Consider `NCC[C@H](O)C(=O)N[C@@H]1C[C@H](N)[C@@H](O[C@H]2O[C@H](CN)[C@@H](O)[C@H](O)[C@H]2O)[C@H](O)[C@H]1O[C@H]1O[C@H](CO)[C@@H](O)[C@H](N)[C@H]1O`, for which the “activity change, negative = inhibition” value is 0.456%.

`CCCc1nc(C(C)(C)O)c(C(=O)OCc2oc(=O)oc2C)n1Cc1ccc(-c2ccccc2-c2nn[nH]n2)cc1`: the “activity change, negative = inhibition” value was -12.5%.

Consider `COC(=O)[C@@H](N)CS`, for which the “activity change, negative = inhibition” value was 4.74%.

On to `CCCOC(=O)c1ccccc1O`, for which the “activity change, negative = inhibition” value is -2.68%.

As for `Cn1c(O)c(N=NC(N)=S)c2ccccc21`, the “activity change, negative = inhibition” value was -14.5%.

As to `O=P(O)(O)OC[C@H]1O[C@](O)(COP(=O)(O)O)[C@@H](O)[C@@H]1O`, the “activity change, negative = inhibition” value is -7.33%.

`CC(C)[C@@H](N)C(=O)O`: the “activity change, negative = inhibition” value is 3.81%.

In the case of `CN1CCc2c(c3ccccc3n2Cc2ccccc2)C1`, the “activity change, negative = inhibition” value is -10.2% [at 54.9 µM].

Consider `CCCCCc1ccc(C)cc1O`, for which the Potency was 35.5 µM (active).

For the molecule `OCC1(CO)COC(C(Cl)(Cl)Cl)OC1`, the “activity change, negative = inhibition” value was -7.45%.

On to `CO[C@H]1C[C@@H]2CC[C@@H](C)[C@@](O)(O2)C(=O)C(=O)N2CCCC[C@H]2C(=O)O[C@H]([C@H](C)C[C@@H]2CC[C@@H](OC(=O)C(C)(CO)CO)[C@H](OC)C2)CC(=O)[C@H](C)/C=C(\C)[C@@H](O)[C@@H](OC)C(=O)[C@H](C)C[C@H](C)/C=C/C=C/C=C/1C`, for which the “activity change, negative = inhibition” value was -3.32%.

Take `S=C=Nc1ccc(N=C=S)cc1`: the “activity change, negative = inhibition” value is -8.21%.

On to `O=C(O)CCC(=O)c1ccc(-c2ccccc2)cc1`, for which the “activity change, negative = inhibition” value is 2.19% [at 54.9 µM].

`CN1CCCC(CN2c3ccccc3Sc3ccccc32)C1` (centres undefined): the “activity change, negative = inhibition” value is -3.09%.

Regarding `CN(C)CCC=C1c2ccccc2C(C)(C)c2ccccc21`, the Potency is 56.2 µM (active).

For `CN(C)C(=O)CCSC(SCCC(=O)O)c1cccc(/C=C/c2ccc3ccc(Cl)cc3n2)c1` (centres undefined), the Potency was 50.1 µM (active).

For `NC(=S)N=Nc1ccc(NN=C(N)N)cc1`, the Potency was 44.7 µM (active).

Regarding `O=C(CCCCCCCCCCCCC1CCCC1)Nc1ccc(S(=O)(=O)c2ccc(NC(=O)CCCCCCCCCCCCC3CCCC3)cc2)cc1`, the “activity change, negative = inhibition” value was 20.7%.
